POLB inh: blocks human DNA polymerase beta activity; Potency, µM (doses to about 114 µM), without a hit: at the top dose activity change, negative = inhibition, usual class: inhibitors; AID 485314; 340,000 compounds, 1.3% hits; P06746; Pol beta primer extension/strand displacement, fluorescence kinetic; note: potency is the fitted concentration of half-maximal effect; % is set by controls: 0 for no effect and ±100 for the full control effect
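Human Pol beta at 10 nM; strand-displacement substrate 50 nM final. Compound exposure 15 min at room temperature before start, reaction 10 min at room temperature.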
POLI inh: blocks human DNA polymerase iota activity | Q9UNA4 | Pol iota fluorescent replication assay, 10 min | Potency, µM (top dose mostly 115 µM), for the others: at the highest dose activity, negative = inhibition, hits mostly inhibitors | 390,000 compounds, 1% hits | AID 588590; note: potency is the fitted concentration of half-maximal effect
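Pol iota at 10 nM preincubated 15 min with compounds at room temperature; reaction started with fluorescent substrate, 50 nM final. Fluorescence read kinetically at 0 and 10 min; buffer-only wells as negative control.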
FEN1 inh: blocks human flap endonuclease 1 | Potency, µM (highest dose often 114 µM), for inactives: at the highest dose activity change, negative = inhibition, most hits filed as inhibitors | 390,000 compounds, 0.35% hits | Recombinant FEN1 flap cleavage, fluorescence, 15 min; note: potency is the fitted concentration of half-maximal effect; % is set by controls: 0 for no effect and ±100 for the full control effect; nearly all actives have a fitted effect of over 65% in size
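Potency values derive from four-parameter Hill fits of normalized qHTS data. The reaction used 10 nM FEN1 preincubated 15 min at room temperature with compound, then 50 nM DNA substrate, read at 0 and 15 min.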
Pol kappa inh-1: DNA polymerase kappa (human) inhibition; Q9UBT6; purified Pol kappa, fluorescent DNA synthesis assay, 10 min; 400,000 compounds, 0.53% hits; Potency, µM (titrated, usually from 107 µM), for inactives: at the highest dose activity, negative = inhibition, hits mostly inhibitors; note: potency is the fitted concentration of half-maximal effect; % is set by controls: 0 for no effect and ±100 for the full control effect
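10 nM Pol kappa preincubated 15 min at room temperature with compounds, then reaction started with substrate at 50 nM final. Fluorescence read kinetically at 0 and 10 min; buffer-only wells served as negative control.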
Pol eta inh-1: blocks human DNA polymerase eta activity; Q9Y253; recombinant Pol eta, fluorescent DNA replication assay; Potency, µM (doses to about 114 µM), inactives show at the top dose activity change, negative = inhibition, actives largely listed as inhibitors; 390,000 compounds, 1.2% hits; note: potency is the fitted concentration of half-maximal effect; % is set by controls: 0 for no effect and ±100 for the full control effect
Target sequence (Q9Y253 whole entry, looked up): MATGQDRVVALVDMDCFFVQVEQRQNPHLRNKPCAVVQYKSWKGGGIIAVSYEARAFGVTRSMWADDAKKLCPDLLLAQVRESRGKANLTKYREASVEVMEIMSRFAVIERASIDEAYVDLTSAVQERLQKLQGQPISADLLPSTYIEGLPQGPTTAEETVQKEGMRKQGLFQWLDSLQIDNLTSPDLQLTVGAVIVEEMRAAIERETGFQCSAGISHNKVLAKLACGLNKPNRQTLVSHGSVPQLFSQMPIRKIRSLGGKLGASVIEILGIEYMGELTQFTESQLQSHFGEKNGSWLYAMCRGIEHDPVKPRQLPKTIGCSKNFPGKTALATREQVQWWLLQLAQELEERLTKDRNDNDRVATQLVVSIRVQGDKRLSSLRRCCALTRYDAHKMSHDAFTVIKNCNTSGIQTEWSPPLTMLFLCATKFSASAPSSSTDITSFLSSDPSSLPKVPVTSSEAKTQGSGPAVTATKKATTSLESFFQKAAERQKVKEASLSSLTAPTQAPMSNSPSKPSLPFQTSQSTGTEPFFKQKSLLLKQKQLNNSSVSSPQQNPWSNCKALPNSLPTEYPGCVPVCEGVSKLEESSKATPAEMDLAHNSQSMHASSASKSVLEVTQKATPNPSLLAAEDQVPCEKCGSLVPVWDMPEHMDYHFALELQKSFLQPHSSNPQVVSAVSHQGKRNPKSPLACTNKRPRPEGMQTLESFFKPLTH
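Fluorescent replication assay: 50 nM final substrate added after a 15 min room-temperature compound preincubation with 10 nM enzyme. Signal taken at 0 min and again at 10 min.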
WRN inhibitor: blocks human WRN helicase. Potency, µM (titrated, usually from 114 µM), without a hit: at the top dose activity change, negative = inhibition, usual class: inhibitors. WRN helicase unwinding, fluorescent forked duplex, kinetic. 360,000 compounds, 0.46% hits. Q14191; note: potency is the fitted concentration of half-maximal effect; % is set by controls: 0 for no effect and ±100 for the full control effect; nearly all actives have a fitted effect of over 55% in size
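Primary qHTS, 1536-well format. 20 nM WRN + compound, 15 min RT; start with 100 nM forked fluorophore/quencher duplex, 2 mM ATP (final); kinetic read ex 525/em 598 nm.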
GALK confirm: galactokinase (human) inhibition, confirmation; Potency, µM (series often up to 115 µM), for the others: at the highest dose activity, negative = inhibition, hits mostly inhibitors; shares compounds with Pol eta inh-1; 150 compounds, 70% hits; purified GALK, Kinase-Glo ATP depletion luminescence
Redox cycling: redox cycling activity in phenol red-HRP assay; shares compounds with Pol eta inh-1; Phenol red-HRP H2O2 redox cycling, absorbance 600 nm; Potency, µM (highest dose often 115 µM), for inactives: at the top dose activity change, negative = H2O2 signal, usual class: inhibitors; 150 compounds, 40% hits
HEK293 tox: reduces HEK-293 cell viability in GALK counter-screen; shares compounds with Pol eta inh-1; HEK-293 viability, ATP luminescence (CellTiter-Glo), 24/48 h; Potency, µM (titrated, usually from 46.1 µM), for inactives: at the highest dose activity change, negative = cytotoxicity, usual class: inhibitors; 170 compounds, 10% hits; note: potency is the fitted concentration of half-maximal effect; % is set by controls: 0 for no effect and ±100 for the full control effect
Pol kappa inh-2: confirmation of human DNA polymerase kappa inhibitors; shares compounds with Pol eta inh-1; purified Pol-kappa, fluorescent strand-displacement substrate; Potency, µM, hits mostly inhibitors; 920 compounds, 76% hits; AID 720501; note: potency is the fitted concentration of half-maximal effect
Pol eta inh-2: Pol eta (human) inhibition, cherry-pick confirmation; shares compounds with Pol eta inh-1; Pol eta primer extension, TAMRA/BHQ fluorescence, 10 min; Potency, µM, actives largely listed as inhibitors; 2,600 compounds, 64% hits; note: potency is the fitted concentration of half-maximal effect
Numbers without * were called inactive; ? = inconclusive; . = no result shown; [ ] = another dose, or the depositor's remark. In the library only some 2.4% were active in any assay of this set; here they are far more common. Calls come from the whole dose curve; as a rule, active = well fitted curve in the direction sought with a large enough effect; inconclusive = small, poorly fitted or top-dose-only effect, or another doubt; inactive = no such curve, though single readings can be large; an effect the other way counts as inactive or inconclusive.

SMILES	POLB inh	POLI inh	FEN1 inh	Pol kappa inh-1	Pol eta inh-1	WRN inhibitor	Pol eta inh-2	others
CCc1ccc(OCC(=O)N/N=C\c2ccco2)c([N+](=O)[O-])c1	?	20µM*	-9.8%	79.4µM*	?	?	?
Cc1snc(S(=O)(=O)/C(C#N)=N/Nc2ccc(C(F)(F)F)cc2)c1C#N	-0.3%	0.2%	6.7%	0.7%	-0.1%	-16.4%	.	GALK confirm=37.5µM*;Redox cycling=2.7%;HEK293 tox=6.0%
Nn1cnnc1N/N=C/c1cccc(Cl)c1Cl	28.7%	?	4.7%	1.8%	-17.3%	-4.9%	.
O=C(COc1cc2oc(=O)cc(-c3ccccc3)c2cc1Cl)NC(Cc1c[nH]c2ccc(O)cc12)C(=O)O (centres undefined)	?	?	?	-4.8%	50.1µM*	-7.9%	?
CC(C)N1C(=O)S/C(=C\c2ccc(-c3ccc(Cl)c(C(=O)O)c3)o2)C1=O	-0.4%	?	?	50.1µM*	8.91µM*	?	26.9*
COC(=O)c1c(C)[nH]c(C(=O)COc2ccc3ccc(=O)oc3c2)c1C	.	?	?	-37.6%	44.7µM*	-12.9%[11.6 µM]	?
Cc1c2cnn(CC(=O)N3CCCCC3)c(=O)c2c(C)n1Cc1ccc(Cl)cc1	-11.3%	15.7%	17.9%	-7.4%	10.6%	.	.
CCc1ccc(-n2nc(CO)c(C(=O)NCCc3ccccc3)n2)cc1	2.3%	-7.6%	17.9%	-1.3%	-9.4%	.	.
CC(/C=C/c1ccco1)=N\NC(=O)c1cc(Cl)ccc1O	?	39.8µM*	-6.1%	79.4µM*	22.4µM*	?	?
O=C(NC1(O)C(=O)c2ccccc2C1=O)c1c(Cl)cccc1Cl	11.0%	1.58µM*	-19.1%	-13.1%	44.7µM*	-5.8%[11.6 µM]	?	GALK confirm=23.7µM*;Redox cycling=9.43µM*;HEK293 tox=13.8%
O=C(/C=C/c1ccc([N+](=O)[O-])cc1)c1ccco1	1.0%	?	22.6%	-0.6%	3.6%	-10.0%	.
CO[C@@]1(NC(=O)C2SC(=C(C(N)=O)C(=O)O)S2)C(=O)N2C(C(=O)O)=C(CSc3nnnn3C)CS[C@@H]21 (some centres undefined)	.	11.2µM*	-27.3%	44.7µM*	-2.0%	-9.4%[11.6 µM]	30.1*
Cc1cccc(NC(=O)CSCc2nc3c(nnn3Cc3ccc(F)cc3)c(=O)[nH]2)c1C	6.5%	-25.1%	-3.0%	-5.8%	-23.4%	-18.1%	.
CCOC(=O)N/N=C\C=C\c1ccco1	?	?	-7.8%	-37.4%	79.4µM*	-5.2%[11.6 µM]	75.7*
Cc1sc2ccccc2[n+]1CCCCI	.	?	?	-21.4%	.	.	.
Cc1ccn2c(Nc3ccc4c(c3)OCCO4)c(-c3ccc(C)o3)nc2c1	-15.7%	7.3%	-3.6%	-4.0%	-4.1%	.	.
CCOC(=O)c1cccnc1SCC(=O)Nc1ccc(C)cc1C	3.1%	25.2%	2.8%	-10.7%[60.1 µM]	-12.0%	.	.
CCOc1ccc(-c2cc(NC(=O)Nc3ccccc3Cl)c(C(=O)OC)s2)cc1	6.0%	10.7%	11.1%	-4.9%	-4.1%	.	.
CSCC[C@H](NS(=O)(=O)c1ccc(C(C)=O)cc1)c1nnc2ccccn12	79.4µM*	-21.1%	-11.4%	-19.1%	14.1µM*	?	67.5*
COc1cc(/C=C2\SC(=S)N(NC(=O)c3ccccc3O)C2=O)ccc1O	?	14.1µM*	?	?	?	56.2µM*	.	Pol kappa inh-2=42.3*
Cc1c(CCOC(=O)c2ccc(N3CCOCC3)c([N+](=O)[O-])c2)sc[n+]1CC#N	?	?	-18.8%	-17.0%	50.1µM*	-9.4%	?	Pol kappa inh-2=75.2*
COc1ccc(OC)c(C2CC(=O)N3CN(c4ccccc4)CSC3=C2C#N)c1 (centres undefined)	3.1%	25.6%	?	-5.3%	-22.8%	-2.6%	.
O=C1/C(=C\c2cccc([N+](=O)[O-])c2O)SC(=S)N1Cc1ccccc1	35.5µM*	?	?	-31.6%	79.4µM*	?	?
O=C(Nc1ccc2c(c1)CCC2)c1cnn2c1NC(=C1CC1)C=C2C(F)F	.	-9.9%	8.5%	-2.4%	.	.	.
Cc1cc(C)cc(NC(=O)c2sc3nc(-c4cc5ccccc5oc4=O)[nH]c(=O)c3c2C)c1	-6.4%	7.3%	-5.9%	-13.3%	-11.6%	.	.
SMILES	POLB inh	POLI inh	FEN1 inh	Pol kappa inh-1	Pol eta inh-1	WRN inhibitor	Pol eta inh-2	others
NNc1nccc(Nc2ccccc2C(=O)O)n1	?	?	-23.0%	?	12.6µM*	?	?
CN(c1ccccc1C(=O)O)S(=O)(=O)c1ccc2c3c(cccc13)C(=O)N2	12.6µM*	?	?	79.4µM*	12.6µM*	?	?
CS(=O)(=O)c1ccc(C(=O)Nc2ccc(-c3nc4ccccc4[nH]3)cc2)cc1	0.3%	-21.5%	11.8%	5.8%	2.9%	7.8%	.
CCCCC#Cc1nc(NC)c2ncn([C@@H]3O[C@@H](CO)[C@H](O)[C@H]3O)c2n1	.	.	.	-11.6%[19.4 µM]	.	.	.
O=C(Nc1ccc(S(=O)(=O)Nc2ncccn2)cc1)c1ccc2ncsc2c1	?	?	?	-26.3%	39.8µM*	-4.3%	75.7*
COc1ccc(C(=O)N(Cc2ccc(C(C)C)cc2)C2CCS(=O)(=O)C2)cc1 (centres undefined)	-3.2%	-1.1%	0.8%	?	-15.7%	.	.
Cc1cc(C(=O)Nc2cccc3ccccc23)co1	3.2%	16.3%	27.2%	1.2%	-6.6%	-8.2%	.
